Compound activity deposited in PubChem BioAssay by several laboratories.
S1P4 agonist: agonists of human S1P4 receptor | S1P4-expressing cell line, agonist reporter assay | activation, % at 4.98 µM | hit rate 0.35% among 220,000 | AID 1509; in the data active = activation above about 11%;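 also: 0% = DMSO vehicle and 100% = reference agonist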
INS promoter inh: TRM-6 insulin promoter activity inhibition | TRM-6 cells (human fetal islet line), insulin promoter-eGFP reporter, imaging; reporter expression induced with tamoxifen | inhibition, % at 2 µM | hit rate 0.9% among 130,000;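 active = inhibition above the mean plus 3 SD, with well images judged a real hit on visual review, cut at about 60% in these data, passing the limit was not always enough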
Insulin prom up: MIN6 insulin promoter up-regulation. MIN6 insulin promoter-GFP reporter, high-content imaging; hits give high values. z-score at 5 µM. hit rate 0.3% among 190,000;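 active = z-score above 3 at 5 µM with at least 500 cells counted in the well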
S1P3 antagonist: S1P3 (human) receptor antagonism. hit rate 0.27% among 170,000. CHO S1P3 NFAT-BLA reporter, FRET fluorescence, antagonist mode. Q99500. inhibition, % at 4.98 µM;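 active = inhibition above the plate cutoff, the mean inhibition of test wells on that plate plus 3 SD, cut at about 28% in these data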;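 also: cells challenged with S1P at its EC80 of 0.8 µM; blue over green emission ratio from cleaved BLA substrate after 4 h stimulation; 0% = S1P-stimulated wells and 100% = unstimulated DMSO-only wells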
Hsp70 act: switches on Hsp70 transcription; HeLa Hsp70 promoter luciferase reporter, luminescence; scaled: vehicle 0, proteasome-inhibitor control 100%; activation, % at 10 µM; hit rate 0.04% among 200,000; AID 1203;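 active = activation above the mean across all tested compounds plus 3 SD, cutoff set per campaign, cut at about 5.5% in these data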;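 also: 100% = MG132 at 30 µM as the positive control and 0% = DMSO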
S1P4 antagonist: antagonists of human S1P4 receptor; O95977; S1P4-expressing cells, antagonist mode, reporter read-out; inhibition, % at 4.98 µM; hit rate 0.26% among 220,000; AID 1510; in the data active = inhibition above about 29%;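 also: 0% = wells stimulated with agonist and 100% = vehicle wells without agonist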
S1P4 antag conf: human S1P4 antagonism, confirmation; AID 1524; hit rate 71% among 520; S1P4-expressing cell line, antagonist mode, reporter read-out; shares compounds with S1P4 antagonist; inhibition, % at 4.98 µM; in the data active = inhibition above about 30%
S1P1 antagonist: human S1P1 antagonism as S1P4 antagonist counter-screen; shares compounds with S1P4 antagonist; cell-based S1P1 antagonist counterscreen, inhibition; inhibition, % at 4.98 µM; hit rate 37% among 520; in the data active = inhibition above about 40%;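 also: receptor stimulated with S1P near its EC80; 0% = agonist stimulated wells and 100% = vehicle only wells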
Target sequence (P21453 whole entry, looked up): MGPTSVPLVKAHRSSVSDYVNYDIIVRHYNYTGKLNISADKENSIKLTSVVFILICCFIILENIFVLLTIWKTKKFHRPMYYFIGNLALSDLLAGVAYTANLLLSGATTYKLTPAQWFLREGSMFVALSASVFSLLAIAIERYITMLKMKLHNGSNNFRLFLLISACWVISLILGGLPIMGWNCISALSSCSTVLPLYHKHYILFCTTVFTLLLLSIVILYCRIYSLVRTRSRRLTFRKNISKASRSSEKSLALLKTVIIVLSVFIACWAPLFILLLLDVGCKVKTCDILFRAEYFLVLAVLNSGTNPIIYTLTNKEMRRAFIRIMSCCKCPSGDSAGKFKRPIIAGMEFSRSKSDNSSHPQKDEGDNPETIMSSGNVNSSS
* marks the source's active call; other numbers are inactive results; i = inactive; ? = inconclusive; . = no result given. Only some compounds are listed: those with a hit (about 1.5% of all), similar ones and a draw of the others.

SMILES	S1P4 agonist	INS promoter inh	Insulin prom up	S1P3 antagonist	Hsp70 act	S1P4 antagonist	S1P4 antag conf	S1P1 antagonist
Nc1cccc(-n2nncc2-c2ccc(Cl)cc2)c1	-0.5	.	0.28	.	-0.2	32.2*	6.7	13.5
CCN(CC)CCNC(=O)c1ccc2c(c1NCCO)C(=O)c1ccccc1C2=O	0.0	.	0.39	8.8	.	80.8*	-11.4	-0.9
CSc1n[nH]c(/N=C/c2oc(O)c3ccccc23)n1	3.9	-16.7	0.96	-25.7	-0.1	3.9	.	.
Cc1ccc(NC(=O)CN(C)C(=O)COc2c(Cl)cc(Cl)c3ccc(C)nc23)cc1	2.2	.	0.4	7.4	-0.3	-22.7	.	.
O=C(Nc1ccc(F)cc1F)Nc1ccccc1C(=O)NCCN1CCNC1=O	-0.2	.	-0.37	-19.1	.	30.5*	-14.4	11.2
Cc1ccc2cc(/C=C/C(=O)c3ccco3)c(Cl)nc2c1	-1.1	.	1.11	1.0	.	37.3*	68.5*	0.2
CCCCC(=O)Nc1ccc(NC(=O)c2cccs2)cn1	-1.8	-46.7	.	.	0.1	-10.2	.	.
Cc1ccc(-n2c(C)csc2=N)cc1	2.7	?	-0.68	.	0.3	-23.8	.	.
O=C(NCc1ccco1)c1ccccc1-c1nc(-c2ccccc2)no1	0.9	-17.4	.	.	-0.1	30.0*	-1.8	-2.2
CC(=O)Cn1ncc(Br)c(Br)c1=O	-2.2	.	.	-5.9	1.1	33.5*	111.0*	50.9*
CC(C)(C)C(=O)Cn1ncc(Cl)c(Cl)c1=O	-1.3	i	?	-1.4	0.0	53.5*	77.8*	24.4
CN(C)c1ccc(C(=O)NC2CCCc3ccccc32)cc1 (stereo not given)	-0.8	-70.6	-0.39	-5.7	-0.1	48.4*	56.2*	-10.2
COc1ccccc1N=C1SCC(=O)N1c1ccccc1OC	2.5	6.2	0.1	-3.2	-0.4	-15.9	.	.
COc1ccc(-c2cc(C(F)(F)F)nc(S(C)(=O)=O)n2)cc1	-0.5	2.9	-0.47	.	-0.2	16.5	.	.
CC(=O)Nc1nonc1-c1ccccc1	1.2	.	0.06	-9.0	-0.2	-6.4	.	.
Cc1ccc(-c2noc(-c3ccccc3C(=O)NCc3ccco3)n2)cc1	0.7	.	0.18	7.1	.	-2.2	.	.
Cc1ccc(S(=O)(=O)NCCNC(=O)c2ccccc2)cc1	-1.1	.	-0.22	-19.4	0.0	-2.8	.	.
COCCCn1c(=N)c(C(=O)NCc2ccc3c(c2)OCO3)cc2c(=O)n3ccccc3nc21	1.6	.	-1.79	13.1	-0.3	-5.6	.	.
CC1=C(C(=O)Nc2ccc([N+](=O)[O-])cc2)C(c2cccc(C(F)(F)F)c2)NC(=S)N1c1ccccc1 (stereo not given)	-0.9	-48.6	-0.88	.	-0.2	31.4*	32.8*	15.2
COc1ccc(C(=O)NN2CCCCC2)cc1OC	-2.0	-10.7	-0.39	.	-0.2	-18.7	.	.
N#Cc1ccc(/C=C/C(=O)c2ccccc2)cc1	-0.7	.	1.14	1.1	.	86.3*	89.9*	21.9
CCOC(=O)c1sc(-c2ccc(C(F)(F)F)cc2)nc1O	0.7	.	-0.12	22.0	.	38.1*	33.6*	22.8
O=C(Nc1ccc(N2CCCCC2)cc1)c1cccnc1Cl	-0.8	0.0	0.78	.	-0.2	1.9	.	.
N#C/C(=C\c1ccccn1)c1nc2ccccc2s1	-0.5	-361.5	.	-3.8	-0.4	74.2*	35.6*	43.0*
CCc1ccc(C2c3[nH]c4ccccc4c3CCN2C(=O)c2cc(C)nn2C)cc1 (stereo not given)	-2.4	-4.3	.	-6.9	-0.2	-14.3	.	.
SMILES	S1P4 agonist	INS promoter inh	Insulin prom up	S1P3 antagonist	Hsp70 act	S1P4 antagonist	S1P4 antag conf	S1P1 antagonist
CC(C)CCN1CCN(Cc2cccs2)CC1CCO (stereo not given)	-0.7	.	0.79	-8.5	-0.2	-19.0	.	.
Cc1cccn2c(=O)c3cc(C(=O)NCc4cccnc4)c(=N)n(C(C)C)c3nc12	8.0	-378.9	-0.56	.	0.4	-23.8	.	.
O=C(Nc1cccc2ccccc12)/C(Cl)=C/c1ccccc1	-1.2	3.7	.	.	-0.1	60.9*	68.4*	17.4
COc1ccccc1CNC(=O)CN1C(=O)CSc2ccc(S(=O)(=O)N3CCCC3)cc21	0.5	.	-1.37	14.3	0.1	-34.0	.	.
CS(=O)(=O)c1nc(-c2cccs2)cc(C(F)(F)F)n1	-1.9	6.9	0.54	.	1.0	39.4*	118.5*	40.8*
CC1=CC(=O)C(C(C)C)=CC1=NC(=O)c1ccc(C)cc1	-0.9	.	-0.2	-9.1	-0.3	-1.9	.	.
Cn1c(=O)c(=O)n(C)c2cc(S(=O)(=O)N3CCCC3C(=O)NCc3cccs3)ccc21 (stereo not given)	-0.5	.	-0.06	-10.7	.	0.8	.	.
Cc1nn(C(=O)c2cccc([N+](=O)[O-])c2)c(C)c1Sc1ccccc1	0.4	.	-0.57	.	-0.2	-7.7	.	.
CCOC(=O)C(=Cc1ccc(Br)cc1)C(=O)OCC	0.6	.	-1.34	-26.1	.	90.4*	115.2*	34.5
Cc1ccc(-c2nc(C=Nc3ccc(O)cc3)c(O)o2)cc1	-1.0	.	0.23	18.2	0.1	30.8*	43.1*	39.5
c1ccc(N2N=C(c3cccs3)CC2c2ccco2)cc1 (stereo not given)	9.1	.	0.07	.	-0.2	-1.1	.	.
CCOC(=O)C1=C(C)N=C2SC(C(=O)OC)=CC(=O)N2C1c1ccc(OC)cc1 (stereo not given)	-0.3	-28.6	.	9.6	-0.4	46.5*	16.5	5.7
CCOc1ccc(C(C)=O)cc1N1C(=O)C2C3C=CC(O3)C2C1=O (stereo not given)	-1.9	9.1	-0.37	5.3	0.1	52.6*	19.0	-1.8
CCOCc1c(C(=O)OCC(=O)/C(C#N)=C(\C)N)oc2ccccc12	-1.3	.	1.17	-17.0	-0.1	-5.0	.	.
O=C(c1cnn2c(C(F)F)cc(-c3ccccc3)nc12)N1CCN2CCCC2C1 (stereo not given)	-0.4	-104.5	-0.69	-20.5	0.5	35.0*	-0.5	3.1
COc1ccc(-c2cc(C(=O)N/N=C/c3ccc4c(c3)OCO4)c3ccccc3n2)c(OC)c1	-0.5	0.0	-0.76	.	0.2	-4.9	.	.
COc1ccc(C2NC(=S)N(c3ccccc3)C(C)=C2C(=O)Nc2ccccc2)cc1 (stereo not given)	-0.3	16.7	0.43	.	-0.6	-4.3	.	.
COc1ccc(Nc2cc(C)c3ccc(O)cc3n2)cc1	-0.4	.	0.74	-6.0	.	88.3*	64.6*	30.4
O=C(CCl)Nc1cc(SCC(O)CO)cc([N+](=O)[O-])c1 (stereo not given)	0.1	.	?	-5.5	-0.7	39.0*	112.4*	102.4*
CCn1c(C)c(/C=N/Nc2nc3ccccc3s2)c2ccccc21	-0.5	46.0	-1.16	.	0.1	-2.0	.	.
Cc1nn(-c2ccccc2)c2c1C(c1ccc(O)c(O)c1)N1C(=N2)C(Nc2ccccc2)=Nc2ccccc21 (stereo not given)	-0.4	-7.9	0.25	.	-0.4	51.2*	69.5*	65.4*
